Bioassay records deposited in PubChem BioAssay by several laboratories.
CHOP inhibitor: inhibitors of CHOP induction in ER stress response; CHO-K1 CHOP-promoter luciferase, tunicamycin-induced, 15-18 h; inhibition, % at 10 µM; 220,000 tested, 3.8% active; AID 2732;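 active = compounds that reduced the stress-induced luciferase reporter signal by more than about 70% of percent inhibition, limit read from the data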
Arbovirus inh: antivirals against arbovirus infection; arbovirus infection cell-based antiviral screen; inhibition, % at 10 µM; 200,000 tested, 0.37% active; in the data active = inhibition above about 30%
L major viab: reduces viability of Leishmania major promastigotes | 200,000 tested, 9% active | resazurin fluorescence viability | AID 1063 | inhibition, % at 10 µM; in the data active = inhibition above about 50%;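 also: promastigotes grown with compound for 44 hours at 28 °C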
WT yeast gro inh: growth inhibition of WT yeast, mitochondrial fusion screen. mitochondrial fusion phenotypic screen, WT strain. inhibition, % at 10 µM. 190,000 tested, 2.1% active; in the data active = inhibition above about 58%; tested in S. cerevisiae
Numbers stand for hits; i = inactive; nt = no result shown. Rows were chosen to be rich in hits. Some 12% of all compounds tested hit in one or more screens of this group.

SMILES	CHOP inhibitor	Arbovirus inh	L major viab	WT yeast gro inh
CCOC(=O)c1c(C)nc2cc(C)ccn12	i	i	i	i
CCOCCn1c(=NC(=O)c2cc(Cl)sc2Cl)sc2cc(S(N)(=O)=O)ccc21	90.4	i	i	i
C(=N\Nc1nc(-c2ccccc2)cs1)/c1cccnc1	i	i	91	i
CC(=O)N1[C@H](C)C=C[C@]1(Cc1ccccc1)C(=O)O	i	i	i	i
C=CCc1c(C)nc(C)nc1N/N=C/c1ccccc1O	i	i	99	i
OCCN1CCN(CCCc2c3c(cc4c2CCC4)CCC3)CC1	i	i	86.2	i
COC(C[C@H]1O[C@H]1[C@@H](O)[C@H](C)OCc1ccccc1)OC	i	nt	nt	nt
NC(=O)NC(=O)COC(=O)[C@H](Cc1ccccc1)NC(=O)c1cccs1	i	i	i	i
Cc1ccc(-n2nnnc2C(Cl)(Cl)c2nnnn2-c2ccc(C)cc2)cc1	80	i	i	95
CC1CN(c2nc3ccccn3c(=O)c2C=O)CC(C)O1 (stereo not drawn)	i	i	i	i
Cc1csc(NC(=O)CSc2nnc(-c3ccccc3)o2)n1	i	i	i	i
CCn1nc(C)c(C(=O)Nc2cc(Oc3cc(C)cc(C)c3)cc([N+](=O)[O-])c2)c1C	i	i	i	69
CCNc1nc(-c2ccc(OC(F)F)cc2)c(C)s1	i	i	i	i
C=CCNC(=O)c1onc(CSc2ccc(C(C)C)cc2)c1C(=O)O	i	36	i	i
c1ccc(Cn2c(CNc3nc4ccccc4n3CCN3CCCCC3)nc3ccccc32)cc1	i	i	100	64
COC(=O)c1ccc(NC(=O)CSC2=Nc3ccccc3C3CC=NN23)cc1 (stereo not drawn)	i	i	55	i
COc1ccc(C2=C/C(=C\c3ccc(OC(C)=O)cc3)C(=O)O2)cc1	i	i	i	i
COc1ccc(Cl)cc1NC(=O)NC1CCCCC1	i	i	100	i
COCCn1c(=NC(=O)c2ccc(S(=O)(=O)N3CCCc4ccccc43)cc2)sc2cc(S(C)(=O)=O)ccc21	i	i	100	i
Cc1ccc(S(=O)(=O)NC(c2ccccc2)C(C)C(=O)n2nc(C)cc2C)cc1 (stereo not drawn)	73.1	i	i	i
Cc1ccccc1/C=N/n1c(-c2ccccn2)n[nH]c1=S	i	nt	nt	nt
Nc1nc2nc(-c3cccs3)cc(C(F)(F)F)n2n1	i	i	i	i
CN(C)S(=O)(=O)c1ccc(N2CCCC2)c(C(=O)Nc2nc(-c3ccc(F)c(F)c3)cs2)c1	i	i	52	i
O=C(Nc1nnc(-c2ccc(F)cc2)o1)c1cc(Cl)sc1Cl	i	i	62	i
COCCNc1ccc(S(=O)(=O)N2CCCC2)cn1	i	i	i	i
SMILES	CHOP inhibitor	Arbovirus inh	L major viab	WT yeast gro inh
O=C(CSc1ncc(-c2ccc(F)cc2)n1Cc1ccco1)Nc1ccc2c(c1)OCO2	i	i	60	i
O=C1N/C(=N/N=C/c2ccccc2)SC1(c1ccccc1)c1ccccc1	i	i	i	i
COc1ccc(Br)cc1C(=O)N/N=C/c1ccc([N+](=O)[O-])cc1	100	i	i	i
O=c1c2c(-c3cccs3)csc2ncn1-n1cccc1	i	i	i	i
CCOC(=O)C1CCCN(c2ncnc3c2[nH]c2cccc(OC)c23)C1 (stereo not drawn)	i	i	76	i
Cc1ccc(C(=O)N[C@H](C(=O)OCC(=O)NC2CCS(=O)(=O)C2)C(C)C)cc1 (stereo partly drawn)	i	i	i	i
Cc1ccc(Nc2ccc([N+](=O)[O-])nc2[N+](=O)[O-])cc1	i	i	70	i
O=C(Nc1cccc(Cl)c1N1CCCC1)c1cccc(-c2cc3ccccc3oc2=O)c1	i	i	i	nt
CCOC1=C/C(=C/c2c(N)n3nc(S(=O)(=O)CC)sc3nc2=O)C=CC1=O	i	i	i	i
COc1cc(SC)ccc1C(=O)NCCOc1ccc(C)c(C)c1	i	i	i	64
COc1ccccc1CNC(=O)CSc1nc(-c2ccccc2)cn1N	i	i	i	i
CCOC(=O)CON1C(=O)C(=O)N(OCC(=O)OCC)C2CCCCC21 (stereo not drawn)	i	i	i	i
COc1ccccc1NC(=S)N(CCc1c(C)[nH]c2ccccc12)Cc1cccs1	i	i	i	i
CCCNS(=O)(=O)c1ccc(OCC(=O)N2CCOCC2)cc1	i	i	i	i
NS(=O)(=O)c1ccc(NC(=S)N2CCN(c3ccc(Cl)c(Cl)c3)CC2)cc1	87.2	i	i	i
CCN(CC)S(=O)(=O)c1ccc(OC)c(NC(=O)c2cc(=O)[nH]c3ccccc23)c1	i	i	i	i
COc1cc2nc(CN3CCOCC3)n(CC(=O)NCC(F)(F)F)c(=O)c2cc1OC	i	nt	nt	nt
CCC1=C/C(=C/c2sc3ccccc3[n+]2CC)CC(C)(C)C1	i	i	99	i
CC12CCC(C/C1=N/NC(=O)Nc1ccccc1)C2(C)C (stereo not drawn)	89.6	i	95.0	i
CCc1nc(Nc2ccc(OC)c(OC)c2)c2nnn(Cc3ccccc3Cl)c2n1	91	i	i	i
CCCCCSc1nc2c(c(=O)[nH]c(=O)n2C)n1C(C)C	89	i	i	i
Cc1cccc(-c2noc(CSc3ccccc3)n2)c1	70	i	i	i
CC12CC3(C)CC(C)(C1)CC(C(=O)NC(=S)N1CCOCC1)(C2)C3	i	i	i	i
COc1ccc(CCNC(=O)Cc2cccs2)cc1	i	i	56.4	i
O=C1CN(c2nc(-c3ccccc3)c3ccccc3n2)c2ccccc2N1	77	i	i	i
SMILES	CHOP inhibitor	Arbovirus inh	L major viab	WT yeast gro inh
CCOc1ccc2nc(NC(=O)CSc3nc(-c4ccccc4)c(C#N)c(=O)[nH]3)sc2c1	i	61.5	i	i
COC(=O)c1c(NC(=O)CN2CCC3(O)CCCCC3C2c2ccccc2OC)sc(C)c1C (stereo not drawn)	i	i	i	73
Clc1ccc(-c2csc3ncnc(N4CCc5ccccc5C4)c23)cc1	i	i	i	65
O=C(CSc1ccccc1)Nc1ccc(N2CCN(c3ccccc3)CC2)c(F)c1	i	i	i	i
O=C(CSc1ccc(Cl)cc1)Nc1ccc(NC(=O)c2ccco2)cc1	i	i	i	i
O=C(Nc1cccc(C(=O)Nc2ccc(S(=O)(=O)O)c3cc(S(=O)(=O)O)cc(S(=O)(=O)O)c23)c1)Nc1cccc(C(=O)Nc2ccc(S(=O)(=O)O)c3cc(S(=O)(=O)O)cc(S(=O)(=O)O)c23)c1	i	nt	nt	nt
Nc1cc(-c2ccc(Br)cc2)nn1S(=O)(=O)c1ccccc1	72	i	i	i
CCOC(=O)C/C(C)=N\Nc1nc(-c2ccccc2)cs1	i	i	i	i
CCOC(=O)c1cnc2c(cnn2CC)c1NN=C(C)C	i	nt	nt	nt
Cc1cccc(OCCC(=O)Nc2ccc(F)c(Cl)c2)c1	i	i	65	i
COc1ccc(OC)c(N(CC(=O)Nc2ccccc2C(=O)NCc2ccco2)S(C)(=O)=O)c1	i	i	i	i
COC(=O)COc1ccc(NS(=O)(=O)c2cccc([N+](=O)[O-])c2)cc1	i	i	i	i
